In PubChem BioAssay:
The source made the active and inactive calls. Unless noted, how the calls were made is not given here.

How the values were obtained:
[1] = system: Wnt5a (protein binding on small-molecule microarray); assay: small molecules binding Wnt5a protein – biophysical, small-molecule microarray, 635/667 nm fluorescence, primary screen (AID 1142); conditions: 635 nm fluorescence, higher = more signal;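 further: fluorescence read at 667 nm with signal to noise per printed feature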
[2] = ATP-based viability of Huh7 replicon cells – cell-based, CellTiter-Glo luminescence, basal, 48 h, cytotoxicity control for HCV replication inhibitor project, primary screen (AID 1143); conditions: higher = more signal, called active from +8 up or from −8 down;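 further: Huh7 hepatoma cells carrying a hepatitis C replication reporter with no stimulus; test concentration not given here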
[3] = Pseudomonas biofilm growth suppression – PAO1 strain, BacTiter-Glo luminescence, LB-PBS, primary screen (AID 1144); conditions: P. aeruginosa PAO1 biofilm, 12 h, higher = more signal
[4] = basal CRE-LacZ reporter activity in PC12 – cell-based, unstimulated, primary screen (AID 1145); conditions: no forskolin, luminescence, 4.5 h, higher = more signal, called active from +8 up or from −8 down
[5] = forskolin-driven CRE-LacZ activity in PC12 – cell-based, CRE-LacZ reporter, forskolin-stimulated, primary screen (AID 1146); conditions: luminescence, 4.5 h, higher = more signal, called active from +8 up or from −8 down;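 further: PC12 cells with 6xCRE LacZ reporter stimulated by forskolin 10 µM; beta-galactosidase reporter signal reflecting CREB driven transcription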
[6] = molecular target: Streptavidin (Streptomyces avidinii) (UniProt P22629); assay: compounds binding control protein streptavidin – biophysical, small-molecule microarray, 635/667 nm fluorescence, artefact control for SMM compound annotation, primary screen (AID 1147); conditions: higher = more signal;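 further: signal reflects streptavidin binding to arrayed compounds as a control protein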
Chain of Streptavidin (Streptomyces avidinii) (P22629 whole entry, looked up): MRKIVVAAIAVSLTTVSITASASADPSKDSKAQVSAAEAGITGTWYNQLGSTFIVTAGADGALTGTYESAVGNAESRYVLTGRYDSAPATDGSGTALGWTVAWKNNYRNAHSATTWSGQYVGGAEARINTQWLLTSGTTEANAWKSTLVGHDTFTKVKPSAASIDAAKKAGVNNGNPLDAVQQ

[7] = probe aInhba binding on compound microarray – biochemical, small-molecule microarray, 635/667 nm fluorescence, primary screen (AID 1148); conditions: higher = more signal;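 further: score merges 667nm spot fluorescence with signal-to-noise for antibody binding to printed compounds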
Torsin-1A (Homo sapiens) [8] = molecular target: Torsin-1A (Homo sapiens) (UniProt O14656); assay: TOR1A wild-type binding on microarray – cell lysate, small-molecule microarray, lysate, 635/667 nm, primary screen (AID 1149); conditions: COS7 hTOR1A-WT lysate, 635 nm fluorescence, higher = more signal
Chain of Torsin-1A (Homo sapiens) (O14656 whole entry, looked up): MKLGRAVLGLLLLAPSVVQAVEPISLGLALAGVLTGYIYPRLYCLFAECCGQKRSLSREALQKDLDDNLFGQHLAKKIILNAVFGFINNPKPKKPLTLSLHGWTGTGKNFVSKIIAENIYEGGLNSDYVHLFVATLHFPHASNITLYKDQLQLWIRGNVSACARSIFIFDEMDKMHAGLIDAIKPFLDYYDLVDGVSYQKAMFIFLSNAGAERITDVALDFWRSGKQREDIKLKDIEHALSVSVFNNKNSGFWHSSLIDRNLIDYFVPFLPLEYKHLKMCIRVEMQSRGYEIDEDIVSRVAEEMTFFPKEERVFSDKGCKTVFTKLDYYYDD

Torsin-1A (Homo sapiens) [9] = molecular target: Torsin-1A (Homo sapiens) (UniProt O14656); assay: torsin A mutant lysate binding on microarrays – cell lysate, small-molecule microarray, COS7 lysate, 635/667 nm fluorescence, primary screen (AID 1150); conditions: COS7 hTOR1A mutant lysate, 635 nm fluorescence, higher = more signal;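 further: score pools 667 nm emission and signal to noise measuring lysate protein binding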
[10] = system: Sonic hedgehog protein (Shh); assay: Sonic hedgehog microarray binding compounds – biochemical, small-molecule microarray, 635/667 nm fluorescence, primary screen (AID 1151); conditions: 635 nm fluorescence, higher = more signal;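 further: Shh protein binding to compounds spotted on small-molecule microarray slides; score combines spot fluorescence intensity with signal-to-noise across triplicate slides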
[11] = optical density shifts of acrAB sulA E. coli – strain DRC41, OD650, 48 h, E. coli filamentation inducer project, primary screen (AID 1152); conditions: higher = more signal, called active from +8 up or from −8 down;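 further: E. coli MC1000 strain DRC41 lacking acrAB efflux pump and sulA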
[12] = probe aLefty1 binding on compound microarray – biochemical, small-molecule microarray, 635/667 nm fluorescence, primary screen (AID 1153); conditions: higher = more signal;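 further: score merges spot fluorescence with signal-to-noise ratio from the scanned slide images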
[13] = plasmodial surface anion channel blockers, osmotic lysis – cell-based, P. falciparum Indochina, OD700, 1 h, primary screen (AID 1154); conditions: P. falciparum Indochina infected RBC osmotic lysis, higher = more signal, called active from +8 up or from −8 down
[14] = plasmodial surface anion channel blockers, osmotic lysis – cell-based, P. falciparum Indochina, OD700, 2 h, primary screen (AID 1155);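 further: lysis reports solute entry through the parasite surface anion channel PSAC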; conditions: P. falciparum Indochina infected erythrocytes, higher = more signal, called active from +8 up or from −8 down
[15] = changes in parasitized red cell lysis, either direction – P. falciparum Indochina, OD700, 3 h, PSAC antagonist project, primary screen (AID 1156); conditions: P. falciparum-infected erythrocytes, osmotic lysis, higher = more signal, called active from +8 up or from −8 down
[16] = plasmodial surface anion channel blockers, osmotic lysis – cell-based, P. falciparum Indochina, OD700, 18 h, primary screen (AID 1157); conditions: P. falciparum Indochina infected erythrocytes, osmotic lysis OD700, 18 h; higher = more signal, called active from +8 up or from −8 down
[17] = S6 kinase pathway phospho-S6 level changes – cell-based, A549, cytoblot, luminescence, serum-stimulated, primary screen (AID 1158); conditions: 5 h, higher = more signal;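 further: serum-stimulated A549 lung adenocarcinoma cells; signal is phosphorylated S6 detected by cytoblot immunostaining with HRP secondary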
[18] = molecular target: NADPH oxidase 2 (Homo sapiens) (UniProt P04839); assay: compounds shifting NOX2 Amplex Red fluorescence – cell-based, HEK293-NOX2, PMA-stimulated, NOX inhibitor project, primary screen (AID 1159); conditions: 45 min, higher = more signal, called active from +8 up or from −8 down; further: test concentration not given here
Chain of NADPH oxidase 2 (Homo sapiens) (P04839 whole entry, looked up): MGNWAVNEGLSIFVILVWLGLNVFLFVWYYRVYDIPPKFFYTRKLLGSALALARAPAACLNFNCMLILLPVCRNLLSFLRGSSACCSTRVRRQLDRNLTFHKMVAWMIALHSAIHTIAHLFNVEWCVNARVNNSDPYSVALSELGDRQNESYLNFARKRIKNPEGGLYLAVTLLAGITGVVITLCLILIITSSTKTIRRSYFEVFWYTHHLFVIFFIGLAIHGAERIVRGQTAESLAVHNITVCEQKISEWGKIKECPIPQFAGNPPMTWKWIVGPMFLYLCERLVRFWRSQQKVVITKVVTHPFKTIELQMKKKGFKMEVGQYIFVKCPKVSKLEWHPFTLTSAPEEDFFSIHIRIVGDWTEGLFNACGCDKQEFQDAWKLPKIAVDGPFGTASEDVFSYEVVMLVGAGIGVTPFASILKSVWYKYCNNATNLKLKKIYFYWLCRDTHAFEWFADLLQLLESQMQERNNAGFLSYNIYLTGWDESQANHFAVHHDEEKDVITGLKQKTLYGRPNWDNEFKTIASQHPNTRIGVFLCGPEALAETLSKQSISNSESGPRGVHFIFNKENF

[19] = molecular target: NADPH oxidase 4 (Homo sapiens) (UniProt Q9NPH5); assay: compounds shifting NOX4 Amplex Red fluorescence – cell-based, HEK293-NOX4, tetracycline-induced, NOX inhibitor project, primary screen (AID 1160); conditions: HEK293-NOX4, Amplex Red H2O2 fluorescence, 45 min; higher = more signal, called active from +8 up or from −8 down
Chain of NADPH oxidase 4 (Homo sapiens) (Q9NPH5 whole entry, looked up): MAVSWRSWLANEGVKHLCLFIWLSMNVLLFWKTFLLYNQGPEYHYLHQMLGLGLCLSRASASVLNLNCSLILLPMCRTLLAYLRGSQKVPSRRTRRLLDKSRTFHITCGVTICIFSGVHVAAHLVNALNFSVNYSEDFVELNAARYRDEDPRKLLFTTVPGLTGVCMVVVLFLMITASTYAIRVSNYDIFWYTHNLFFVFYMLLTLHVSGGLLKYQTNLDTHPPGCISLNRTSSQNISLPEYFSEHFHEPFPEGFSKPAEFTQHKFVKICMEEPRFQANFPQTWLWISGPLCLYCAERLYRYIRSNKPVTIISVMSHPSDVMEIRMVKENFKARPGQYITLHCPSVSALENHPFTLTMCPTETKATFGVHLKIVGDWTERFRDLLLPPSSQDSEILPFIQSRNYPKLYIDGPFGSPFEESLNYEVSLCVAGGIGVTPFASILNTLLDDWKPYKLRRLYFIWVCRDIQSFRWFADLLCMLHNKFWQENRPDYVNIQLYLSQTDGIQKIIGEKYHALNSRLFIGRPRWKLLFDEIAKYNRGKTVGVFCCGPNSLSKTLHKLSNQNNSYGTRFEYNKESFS

[20] = molecular target: NADPH oxidase 5 (Homo sapiens) (UniProt Q96PH1); assay: compounds shifting NOX5 Amplex Red fluorescence – cell-based, HEK293-NOX5, NOX inhibitor project, primary screen (AID 1161); conditions: HEK293-NOX5, ionomycin, 45 min, higher = more signal
Chain of NADPH oxidase 5 (Homo sapiens) (Q96PH1 whole entry, looked up): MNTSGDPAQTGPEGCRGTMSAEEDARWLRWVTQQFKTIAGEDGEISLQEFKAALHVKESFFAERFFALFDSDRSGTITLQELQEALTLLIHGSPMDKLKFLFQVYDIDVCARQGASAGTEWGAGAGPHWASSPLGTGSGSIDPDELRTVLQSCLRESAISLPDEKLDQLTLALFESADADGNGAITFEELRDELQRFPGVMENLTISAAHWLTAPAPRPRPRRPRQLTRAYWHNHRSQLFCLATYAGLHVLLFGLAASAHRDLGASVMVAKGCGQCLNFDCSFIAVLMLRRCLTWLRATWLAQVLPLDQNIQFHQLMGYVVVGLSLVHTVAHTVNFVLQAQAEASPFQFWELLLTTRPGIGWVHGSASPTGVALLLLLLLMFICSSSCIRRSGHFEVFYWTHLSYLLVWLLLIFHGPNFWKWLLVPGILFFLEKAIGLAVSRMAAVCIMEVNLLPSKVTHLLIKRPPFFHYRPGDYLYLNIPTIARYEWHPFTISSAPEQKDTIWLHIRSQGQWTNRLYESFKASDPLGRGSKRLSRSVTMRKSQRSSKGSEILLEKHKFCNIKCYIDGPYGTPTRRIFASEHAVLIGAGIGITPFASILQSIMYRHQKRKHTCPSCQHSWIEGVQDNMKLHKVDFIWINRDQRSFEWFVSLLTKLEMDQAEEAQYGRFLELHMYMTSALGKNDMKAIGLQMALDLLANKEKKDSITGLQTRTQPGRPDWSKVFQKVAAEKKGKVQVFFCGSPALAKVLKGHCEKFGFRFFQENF

| SMILES | composite z-score [1] | z-score [2] | z-score [3] | z-score [4] | z-score [5] | composite z-score [6] | composite z-score [7] | composite z-score (Torsin-1A (Homo sapiens) [8]) | composite z-score (Torsin-1A (Homo sapiens) [9]) | composite z-score [10] | z-score [11] | composite z-score [12] | z-score [13] | z-score [14] | z-score [15] | z-score [16] | z-score [17] | z-score [18] | z-score [19] | z-score [20] |
| --- | --- | --- | --- | --- | --- | --- | --- | --- | --- | --- | --- | --- | --- | --- | --- | --- | --- | --- | --- | --- |
| C=CCN1Cc2ccccc2[C@H]2OC(c3ccc(OCCCO)cc3)=N[C@@]2(CC=C)C1=O | 1.07 | -3.16 (inactive) | -0.746 (inactive) | 0.0594 (inactive) | -1.58 (inactive) | 0.998 | 0.268 | 1.08 | 0.475 | 1.91 | 0.831 (inactive) | 0.692 | 29.9 (active) | 25.7 (active) | 1.97 (inactive) | 6.4 (inactive) | 0.0524 | -1.66 (inactive) | 0.367 (inactive) | 0.034 |
| CC(=O)NCCCC[C@@H]1NC(=O)[C@@H]2C[C@H](C(=O)NCCCC[N+](C)(C)C)[C@H](c3ccc(O)cc3)N2C1=O | 0.522 | -2.24 (inactive) | -0.279 (inactive) | -0.122 (inactive) | -0.528 (inactive) | -0.146 | 0.242 | 0.804 | 0.547 | 2.24 | -0.003 (inactive) | 0.389 | 0.369 (inactive) | -1.08 (inactive) | 0.267 (inactive) | -2.27 (inactive) | 1.34 | -3.26 (inactive) | -2.25 (inactive) | -4.41 |
| CCCCCCc1nc(-c2cc(C)c(OC)c(C)c2)c(C)c2c1[Si](C(C)C)(C(C)C)OC2 | 0 | -3.03 (inactive) | -0.892 (inactive) | 0.148 (inactive) | -0.101 (inactive) | 0.273 | -0.128 | 0.0704 | -1.06 | 0.186 | 0.03 (inactive) | 0.0056 | 1.53 (inactive) | -0.314 (inactive) | 1.02 (inactive) | -0.348 (inactive) | 1.94 | -2.5 (inactive) | 0.626 (inactive) | -2.23 |
| COc1ccccc1CN1C(=O)c2ccccc2[C@@]2(Cc3ccccc3N(CC(F)(F)F)C2=O)[C@@H]1c1ccc(CO)cc1 | 0.0586 | 0.338 (inactive) | 0.126 (inactive) | 1.24 (inactive) | -0.173 (inactive) | 0.276 | 0.173 | -0.116 | -0.33 | 0.53 | 0.254 (inactive) | 0.0623 | 0.252 (inactive) | 0.633 (inactive) | -1.9 (inactive) | 0.206 (inactive) | -0.309 | -0.802 (inactive) | -0.565 (inactive) | -0.154 |
| O=C1NC(=O)C2C1C=CC(C(O)c1cccc3ccccc13)N2Nc1ccc(Cl)cc1Cl (stereo not given) | 0.288 | -1.96 (inactive) | -0.329 (inactive) | -0.14 (inactive) | -0.572 (inactive) | 0.984 | 0.153 | -0.616 | 1.01 | -0.325 | -1.85 (inactive) | 0.505 | 1.98 (inactive) | 0.994 (inactive) | -2.46 (inactive) | 1.42 (inactive) | -1.11 | -1.37 (inactive) | -6.34 (inactive) | -3.5 |
| CN(C)C(=O)[C@]1(CCS(=O)(=O)c2ccccc2)N=C(c2ccc(OCCCO)cc2)O[C@@H]1c1ccccc1N=[N+]=[N-] | 0.758 | -2.79 (inactive) | 0.0474 (inactive) | 1.92 (inactive) | -0.977 (inactive) | 2.06 | 0.246 | 1.42 | 1.78 | 0.605 | -0.0791 (inactive) | 0.382 | 31.2 (active) | 27.2 (active) | 2.03 (inactive) | 6.58 (inactive) | 0.178 | 0.502 (inactive) | 1.64 (inactive) | 1.24 |
